According to the supplement of paper PMC6555819:

Key:
Assay in all cases: PBM binding z-score (relative to random genomic background probes); higher = stronger binding; sequences stand for … in GC…GCGATTGACAGCGTAGAATGAAGG
[1] = system: FXR:RXRa (NR concentration 270 nM, RXRa partner concentration 90 nM)
In short: (§1)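 Binding z-scores take random background probes as their reference. They come from custom Agilent 4×180K protein-binding microarrays incubated 1 h with ligand-free nuclear receptor dimers, with antibodies against each partner (one per run) detecting binding. Scanned fluorescence was regression-normalized.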

[2] = system: LXRa:RXRa (NR concentration 270 nM, RXRa partner concentration 90 nM)
In short: as §1

[3] = system: LXRa homodimer (NR concentration 270 nM)
In short: as §1

[4] = system: LXRb:RXRa (NR concentration 270 nM, RXRa partner concentration 90 nM)
In short: as §1

[5] = system: LXRb homodimer (NR concentration 270 nM)
In short: as §1

[6] = system: PPARa:RXRa (NR concentration 270 nM, RXRa partner concentration 90 nM)
In short: as §1

[7] = system: PPARg:RXRa (NR concentration 180 nM, RXRa partner concentration 90 nM)
In short: as §1

[8] = system: PPARg:RXRa 270nM:90nM, anti-RXR (NR concentration 270 nM, RXRa partner concentration 90 nM)
In short: as §1

[9] = system: PPARg:RXRa 30nM:10nM, anti-RXR (NR concentration 30 nM, RXRa partner concentration 10 nM)
In short: as §1

[10] = system: PPARg:RXRa 90nM:30nM, anti-RXR (NR concentration 90 nM, RXRa partner concentration 30 nM)
In short: as §1

[11] = system: PPARg:RXRa DBDmut IVT, anti-RXR (DBD mutation: RXRa K156A/R161A, NR concentration 270 nM, RXRa partner concentration 90 nM)
In short: as §1

[12] = system: PPARg:RXRa IVT, anti-PPARg (NR concentration 270 nM, RXRa partner concentration 90 nM)
In short: as §1

[13] = system: PPARg DBDmut:RXRa IVT, anti-PPARg (DBD mutation: PPARg1 K132A/R137A, NR concentration 270 nM, RXRa partner concentration 90 nM)
In short: as §1

[14] = system: PPARg DBDmut IVT, anti-PPARg (DBD mutation: PPARg1 K132A/R137A, NR concentration 270 nM)
In short: as §1

[15] = system: PPARg homodimer (NR concentration 180 nM)
In short: as §1

[16] = system: PXR:RXRa (NR concentration 270 nM, RXRa partner concentration 90 nM)
In short: as §1

[17] = system: PXR homodimer (NR concentration 270 nM)
In short: as §1

[18] = system: RARa:RXR (NR concentration 270 nM, RXRa partner concentration 90 nM)
In short: as §1

[19] = system: RARa homodimer (NR concentration 270 nM)
In short: as §1

[20] = system: RARb:RXRa (NR concentration 270 nM, RXRa partner concentration 90 nM)
In short: as §1

Row | Sequence | PBM binding z-score [1] | PBM binding z-score [2] | PBM binding z-score [3] | PBM binding z-score [4] | PBM binding z-score [5] | PBM binding z-score [6] | PBM binding z-score [7] | PBM binding z-score [8] | PBM binding z-score [9] | PBM binding z-score [10] | PBM binding z-score [11] | PBM binding z-score [12] | PBM binding z-score [13] | PBM binding z-score [14] | PBM binding z-score [15] | PBM binding z-score [16] | PBM binding z-score [17] | PBM binding z-score [18] | PBM binding z-score [19] | PBM binding z-score [20]
1 | CGTCCAAGGTCTGAGAGGTCAGTGAATGCCGAGT | 1.6 | 1.76 | 0.726 | 1.58 | -0.51 | 2.29 | -0.0569 | 0.729 | -0.614 | -0.154 | 0.28 | 0.77 | -0.424 | -1.57 | 1.81 | 2.94 | 1.65 | 2.79 | 0.0831 | 3.24
2 | ACTATTAGTTGGGACGAGGGCAACCGATAGGTTG | 0.251 | 0.126 | -0.235 | 0.0169 | 0.305 | 0.354 | 0.695 | 0.305 | 0.0129 | 0.225 | -0.0902 | 0.659 | 0.777 | 0.502 | 0.934 | 0.478 | 0.579 | 0.451 | 0.563 | 1.03
3 | GCAACGAGGGCATTCGAGTTGATAGCATGGCGAT | 0.802 | 1.56 | -0.374 | 0.0313 | -0.641 | 1.15 | 0.475 | 0.0611 | -0.488 | -0.307 | 1.69 | 1.13 | -0.431 | -0.39 | -0.299 | 3.66 | 1.02 | 0.56 | -0.554 | 1.69
4 | TAGCCTAGGTCATTGGGCCAGCATAGTACGCATC | 3.88 | 3.2 | 0.466 | 1.87 | -0.0227 | 3.46 | 3.57 | 3.71 | 0.617 | 2.5 | 2.61 | 3.89 | 0.103 | -0.682 | 0.524 | 1.58 | -0.351 | 2.11 | -0.399 | 3.64
5 | CCTCGGAGGACAGAAGGTCAGTGCTGTCCGCTTT | 1.08 | 1.1 | -0.0896 | 0.672 | -0.597 | 1.49 | -0.509 | 0.452 | -0.825 | -0.242 | -0.0749 | -0.108 | -0.925 | -2 | 1.55 | 1.18 | -0.686 | 1.65 | -0.0741 | 3.28
6 | TCTTGTAGATCAATAGAGGTAAAGAAAGTGCGCT | 0.355 | 0.562 | -0.497 | 0.281 | -0.231 | 0.706 | -0.0447 | 1.14 | 2.57 | 1.62 | 1.51 | 0.822 | 0.0443 | 0.312 | -0.815 | 0.573 | 0.0758 | 0.505 | -0.142 | -0.0126
